{
  "source": "PubChem BioAssay AID434936",
  "about": "(National Center for Advancing Translational Sciences (NCATS), 2010)",
  "note": "Records with an inconclusive call do not appear. Calls of active or inactive are those of the source. Calls follow the shape of the dose curve; as a rule, active = well fitted curve in either direction with a large enough effect; inconclusive = small, poorly fitted or top-dose-only effect; inactive = flat fitted curve, though single readings scatter.",
  "data": [
    {"target": "Neuropeptide S receptor (Homo sapiens) (UniProt Q6W5P4)", "sequence (Q6W5P4 whole entry, looked up)": "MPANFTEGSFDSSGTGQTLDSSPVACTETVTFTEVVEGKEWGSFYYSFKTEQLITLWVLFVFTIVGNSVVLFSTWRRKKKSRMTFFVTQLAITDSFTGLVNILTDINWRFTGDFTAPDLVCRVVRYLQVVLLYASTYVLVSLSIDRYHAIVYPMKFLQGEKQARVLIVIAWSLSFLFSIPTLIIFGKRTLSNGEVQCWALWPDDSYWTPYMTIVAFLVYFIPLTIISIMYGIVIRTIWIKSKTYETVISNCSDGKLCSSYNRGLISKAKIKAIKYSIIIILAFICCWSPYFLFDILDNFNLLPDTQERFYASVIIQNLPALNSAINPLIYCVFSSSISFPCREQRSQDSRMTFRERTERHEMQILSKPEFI", "assay": "Confirmation Concentration-Response Assay for Antagonists of the Neuropeptide S Receptor: Robust Characterization of cAMP Signal Transduction", "details": "CHO-NPSR cells, NPS-stimulated cAMP TR-FRET", "from_the_text": "NIH Chemical Genomics Center [NCGC] NIH Molecular Libraries Probe Production centers Network [MLPCN] MLPCN Grant: X01-DA026210-01 Assay Submitter (PI): Heilig, Markus Alexander NCGC Assay Overview: Neuropeptide S receptor (NPSR), previously known as GPR154, is a recently de-orphanized G protein coupled receptor. Its endogenous ligand is the 20 amino acids peptide Neuropeptide S (NPS). […] NPS and its receptor are found in various tissues. Specifically they are highly expressed in brain areas that have been implicated in modulation of arousal, stress and anxiety. Central administration of NPS in mice produces an unusual profile of activity by inducing wakefulness and arousal, while at the same time suppressing anxiety. Therefore, NPSR may represent a novel drug target for the treatment of sleep and anxiety disorders. To identify NPSR antagonists, we developed a cell-based cAMP assay. NPS can stimulate the production of cAMP in Chinese hamster ovary cells stably expressing NPS receptor. This change in intracellular cAMP level can be detected by a homogeneous LANCE cAMP assay based on the TR-FRET (time resolved fluorescence resonance energy transfer) between a europium-labeled cAMP tracer complex and a cAMP-specific antibody labeled with Alexa Fluor 647. The europium-labeled cAMP tracer complex is formed by the tight interaction between Biotin-cAMP (b-cAMP) and streptavidin labeled with Europium-W8044 chelate (Eu-SA). Light pulse at 320 nm excites the europium of the cAMP tracer and the energy emitted is transferred to the Alexa molecule bound to the cAMP antibody, generating a TR-FRET signal at 665 nm. Residual energy from the europium will produce a light at 620 nm. The native unlabeled cAMP from cell lysates competes with the europium-cAMP tracer for antibody binding and reversely reduces the emission signal of Alexa by interrupting FRET between the two labeled molecules. Both emission signals from the FRET donor (620 nm) and the acceptor (665 nm) can be detected by a plate reader in the TRF mode. Expression of result in fluorescence ratio (665 nm/620 nm) helps to normalize differences due to cell density and reagent dispensing. This assay was successfully optimized to a 1536-well plate format. Select compounds from the primary screen (AID 1461) were chosen for confirmation based on potency, efficacy, SAR, and activity across other assays in PubChem and at NCGC. Other compounds are analogs of active compounds from the primary screen. This particular assay uses a high density of sampling across concentration-response space to establish more confidence estimates of potency.\nNCGC Assay Protocol Summary: A Chinese hamster ovary (CHO) cell line stably expressing the NPS receptor (CHO-NPSR) was obtained from Dr. Heilig lab at NIAAA and maintained in F-12 Kaighn's media (Invitrogen, Carlsbad, CA, 21127) supplemented with 10 % FBS, 100 units/ml penicillin, 100 ug/ml streptomycin and 250 ug/ml geneticin at 37C, 5% CO2 in a humidified atmosphere. Before the assay, aliquots of cells were frozen and stored at -135C. The assay was performed in 1536-well format. Data are reported for both the ratio of the two emission wavelengths, and also for the component 'donor' channel, Em2=620. […] IC50 values were determined from concentration-response data modeled with the standard Hill equation. NPS 1536-well assay protocol: (1) Fresh or frozen CHO-NPSR cells were suspended in F-12 Kaighn's media supplemented with 10 % FBS, 100 units/ml penicillin and 100 ug/ml streptomycin. Cells were plated at 4 ul/well (1200 cells) to white, tissue culture treated 1536-well plates, and then cultured at 37C, 5 % CO2 for 16 to 30 hours. (2) Add 23 nl/well of compound in DMSO solution. The final titration for each compound was between 0.6 nM and 46 uM. […]", "values": [
      {"smiles": "Cc1c(P(=S)(c2ccccc2)c2ccccc2)[n+]2ccccc2n1Cc1ccccc1", "Potency": "1250 nM (active)"},
      {"smiles": "Cc1nc2ccccn2c1P(=S)(c1ccccc1)c1ccccc1", "Potency": "17700 nM (active)"},
      {"smiles": "Cc1c(P(=S)(c2ccccc2)c2ccccc2)[n+]2ccccc2n1CCc1ccccc1", "Potency": "2100 nM (active)"},
      {"smiles": "Cc1c(P(=S)(c2ccccc2)c2ccccc2)[n+]2ccccc2n1CCCc1ccccc1", "Potency": "106 nM (active)"},
      {"smiles": "Cc1c(P(=S)(c2ccccc2)c2ccccc2)[n+]2ccccc2n1C", "Potency": "1670 nM (active)"},
      {"smiles": "Cc1c(P(=S)(c2ccccc2)c2ccccc2)[n+]2ccccc2n1C/C=C/c1ccccc1", "Potency": "44.5 nM (active)"},
      {"smiles": "Cc1c(P(=S)(c2ccccc2)c2ccccc2)[n+]2ccccc2n1CCCCc1ccccc1", "Potency": "1.1 nM (active)"},
      {"smiles": "Cc1c(P(=S)(c2ccccc2)c2ccccc2)[n+]2ccccc2n1CCCCCc1ccccc1", "Potency": "705 nM (active)"}
    ]}
  ]
}
